In the library only some 22% were active in any assay of this set; here they are far more common.
CYP2C9 inhib = blocks human cytochrome P450 2C9; P11712; CYP2C9 Supersomes, luciferin-H conversion, luminescence; inhibition, % at 5 µM; 96,000 compounds, 20% hits; AID 777;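 active = blocking of liver enzyme CYP2C9 beyond about 50% at 5 µM, limit read from the data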
Measles CPE = protection of cells from measles virus. Measles virus-infected cells, CPE protection, absorbance. AID 841. protection (pct of control), % at 4 µM. 140,000 compounds, 1.5% hits; in the data active = protection mostly above about 24%, no sharp cut-off; inactive = mostly below about 26%
CYP2C9 activ = CYP2C9 (human) activation; P11712; recombinant CYP2C9, luciferin-H conversion, luminescence; stronger effect = higher value; factor 1 = untreated enzyme, 0 = blocked; activation factor at 5 µM; 96,000 compounds, 1.4% hits;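 active = activation factor of 2 or more for CYP2C9 at a 5 µM dose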
CYP2C19 inh = inhibitors of human CYP2C19; P33261; CYP2C19 Supersomes, luciferin-H EGE luminescence, 30 min; inhibition, % at 5 µM; 96,000 compounds, 21% hits; AID 778;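 active = CYP2C19 inhibition above a set limit at 5 µM in the primary screen, cut at about 50% in these data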
Target sequence (P33261 whole entry, looked up): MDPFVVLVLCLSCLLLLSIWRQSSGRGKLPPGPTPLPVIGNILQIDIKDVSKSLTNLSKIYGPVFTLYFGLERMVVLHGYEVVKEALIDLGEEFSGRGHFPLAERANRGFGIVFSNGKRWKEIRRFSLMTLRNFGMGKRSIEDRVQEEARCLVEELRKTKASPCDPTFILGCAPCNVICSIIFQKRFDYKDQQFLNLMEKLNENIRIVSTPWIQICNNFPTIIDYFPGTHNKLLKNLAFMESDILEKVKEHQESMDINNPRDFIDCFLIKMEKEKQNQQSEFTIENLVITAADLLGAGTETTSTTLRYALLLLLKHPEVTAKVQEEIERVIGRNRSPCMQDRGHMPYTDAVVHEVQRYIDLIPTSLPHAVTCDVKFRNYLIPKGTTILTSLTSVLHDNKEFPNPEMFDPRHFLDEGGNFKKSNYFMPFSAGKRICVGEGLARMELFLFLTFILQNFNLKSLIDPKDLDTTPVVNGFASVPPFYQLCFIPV
CYP2C19 act = cytochrome P450 2C19 (human) activation | P33261 | recombinant CYP2C19, luciferin-H EGE luminescence; stronger effect = higher value; 0 = fully inhibited enzyme, 1 = untreated enzyme | activation factor at 5 µM | 96,000 tested, under 10 active;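 active = activation factor of at least 2 at 5 µM in the primary screen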
A number is an active result; . = inactive; / = not tested or not shown.

SMILES	CYP2C9 inhib	Measles CPE	CYP2C9 activ	CYP2C19 inh	CYP2C19 act
COCCn1c(=O)[nH]c(=O)c2c(C(F)(F)F)cc(-c3cccs3)nc21	/	.	/	/	/
Cc1nn(Cc2ccccc2)c(=O)n1N(C)c1ncc(C(F)(F)F)cc1Cl	.	.	.	67	.
CS(=O)(=O)N1CCN(C(=O)c2ccc(Br)s2)CC1	.	.	.	94.1	.
N#Cc1c2n(cnc1=O)CCCCC2	.	.	.	.	.
O=C(COC(=O)CCC1CCCC1)Nc1ccccc1Sc1ccccc1	/	.	/	/	/
Cc1cc(S(=O)(=O)N2CCN(c3ccccc3C)CC2)ccc1F	95	.	.	97	.
CC(=O)NCC(=O)N(Cc1ccco1)C1(C(=O)NC2CCCCC2)CCCCC1	.	.	.	.	.
Cc1ccc(S(=O)(=O)Cn2nnnc2CN2CCOCC2)cc1	.	.	.	.	.
Cc1cc(C(=O)OCC(=O)Nc2cccc(S(=O)(=O)N3CCOCC3)c2)c(C)o1	83	.	.	73	.
Cc1nonc1NC(=O)CSc1ccc(-c2ccccc2)nn1	63.6	.	.	.	.
COCCn1c(N)c(C(=O)OCc2ccccc2)c2nc3ccccc3nc21	61.6	.	.	.	.
Cc1ccc2c(c1)c1c3n2CCN(C(=O)C2CC2)C3CCC1 (configuration not stated)	50.3	.	.	.	.
CCC(Sc1nc2ccccc2c2nc3ccccc3n12)C(=O)NCc1ccco1 (configuration not stated)	77.8	.	.	.	.
CC1CN(S(=O)(=O)c2cccc(C(=O)OCC(=O)c3cccs3)c2)CC(C)O1 (configuration not stated)	.	.	.	.	.
CCOC(=O)Cn1nnnc1CN(CCc1ccccc1)Cc1cc2cc(CC)ccc2[nH]c1=O	71.5	.	.	.	.
CCCCOC(=O)C1=C(C)NC2=C(C(=O)CCC2)C1c1cc(OC)ccc1OC (configuration not stated)	84.7	.	.	62.7	.
CC1CCN(S(=O)(=O)c2ccc3ccccc3c2)CC1	.	.	2.7	83.3	.
O=C(NC(=S)N1CCN(c2ccc([N+](=O)[O-])cc2Cl)CC1)c1ccco1	/	.	/	/	/
CCCCS(=O)CC(COc1ccc(Cl)cc1)OC(=O)c1ccccc1 (configuration not stated)	80.4	.	.	95.4	.
CC(=O)Nc1ccc(S(=O)(=O)N(CCO)Cc2ccccc2)cc1	71	.	.	56	.
CCC(=O)N1CCN(c2ccc(Cl)cc2NC(=O)Cc2ccccc2)CC1	79	.	.	83	.
Cc1c(-c2nc(N)nc(Nc3ccccc3)n2)oc2ccccc12	84	.	.	.	.
CCCc1nc2oc3c(NCC4CCCO4)ncnc3c2c2c1COC(C)(C)C2 (configuration not stated)	52	.	.	.	.
COc1ccc(OC)c(S(=O)(=O)N2CCCCCC2)c1	.	.	.	.	.
Cc1ccc(S(=O)(=O)N2CCOCC2)cc1C(=O)N1c2ccccc2Sc2ccccc21	61.3	.	.	.	.
SMILES	CYP2C9 inhib	Measles CPE	CYP2C9 activ	CYP2C19 inh	CYP2C19 act
CNc1ccccc1C(C)(C)c1cc(-c2ccco2)n[nH]1	.	.	.	54	.
Cn1c(=O)c2c(nc(N3CCCCCC3)n2CC(=O)c2ccccc2)n(C)c1=O	.	.	.	.	.
CCN1C(=O)CSc2ccc(C(=O)NC3CCCCC3)cc21	.	.	.	.	.
Cc1cc(Cl)cc(Cl)c1OCC(=O)NCc1ccco1	.	.	.	.	.
Cc1ccccc1Cn1cnc2c(NS(C)(=O)=O)c(C)c(C)cc21	.	.	.	.	.
Cc1c(NC(=O)CSc2nc3ccccc3n2C)c(=O)n(-c2ccccc2)n1C	.	.	2.1	.	.
CCN1CCN(C(=O)c2ccc(Cn3c(=O)[nH]c4cc(OC)c(OC)cc4c3=O)cc2)CC1	.	.	.	.	.
COc1ccc(CCNC(=O)c2nnn(-c3cc(C)cc(C)c3)c2N)cc1OC	.	.	.	.	.
CCOC(=O)c1ccc(NC(=S)NCCc2ccccc2)cc1	66	.	.	.	.
COc1ccccc1N1CCN(c2nc3c(C)cccn3c(=O)c2C=O)CC1	.	.	.	68.9	.
Cc1c(S(=O)(=O)Nc2ccc3c(c2)OCCO3)c(=O)n(C)c(=O)n1C	.	.	.	.	.
COc1ccccc1OCCNC(=O)c1cccs1	52	.	.	92	.
CCCSc1ccc2nc(NC(=O)OC)[nH]c2c1	/	.	/	/	/
O=C(CSc1ccc(Cl)cc1)Nc1cccc(NC(=O)c2ccco2)c1	77	.	.	.	.
O=C(N/N=C/c1ccncc1)C1CC1C(=O)N/N=C/c1ccncc1 (configuration not stated)	/	.	/	/	/
COC(=O)C(C)Sc1nc2c(c(=O)n1-c1ccccc1)SCC2 (configuration not stated)	69.2	.	.	88.7	.
O=S(=O)(c1ccc(Br)s1)N1CCN(c2ncccn2)CC1	61.1	.	.	.	.
COC(=O)COc1ccc(S(=O)(=O)N2CCN(c3ccccc3F)CC2)cc1C	.	27	.	.	.
C=C(C)CSc1nnc(-c2cccc(Cl)c2)n1N	.	.	.	58	.
CCOc1ccc(Cl)cc1CN1CCOCC1	.	.	.	.	.
O=C(N/N=C/C=C/c1ccccc1)c1ccccc1Br	.	.	.	.	.
CCc1cc(C(=O)Nc2ccccc2)cs1	.	.	.	76.3	.
Cc1ccc2cc(C#N)c(N3CCCN(C(=O)C4CCCO4)CC3)nc2c1C (configuration not stated)	82.2	.	.	85.1	.
O=C(Nc1ccccc1)N1CCN(c2ncccn2)CC1	52	.	.	78	.
COc1ccc2oc(C(F)(F)C(F)F)cc(=O)c2c1	.	.	.	54	.
SMILES	CYP2C9 inhib	Measles CPE	CYP2C9 activ	CYP2C19 inh	CYP2C19 act
O=C(CCCC(=O)N(CC(=O)NC1CCCCC1)Cc1ccccc1)Nc1ccccn1	.	.	.	.	.
Cc1cc(Oc2ccc(C#N)cc2)nc(N2CCOCC2)n1	.	.	.	.	.
Cc1nc(-c2cccc(S(=O)(=O)N3CCC(C)CC3)c2)cs1	.	.	.	.	.
CCC(=O)Nc1ccc2nc(C)n(CC(=O)Nc3ccccc3)c(=O)c2c1	58	.	.	.	.
O=C(CCc1ccc(S(=O)(=O)NCCc2ccccc2)cc1)NCc1ccco1	/	.	/	/	/
O=C(c1cc(-c2cccc(O)c2)on1)N1CCOCC1	.	.	.	59	.
CC(C)CC(NS(=O)(=O)c1ccccc1)C(=O)O (configuration not stated)	.	.	.	.	.
CC(=O)Nc1ccc(C(=O)N2CCN(C(=O)c3ccco3)CC2)cc1	.	.	.	.	.
COc1cc2nc(C3CC3)n(NC(=O)c3ccc(F)cc3)c(=O)c2cc1OC	.	.	.	.	.
